In PubChem BioAssay (EPA / NIEHS) one finds outcome and AC50 data, which are given here for 39 molecules.

Molecules are shown by their SMILES. Results filed as inconclusive are left out. Active and inactive are the calls of the source. How the source made its calls, unless noted: active means hit-call score of the fitted dose curve at least 0.9, where 1 is the maximum; inactive means score below 0.9.

A short description of assay [1]: BSK_BT_PBMCCytotoxicity: PBMC Cytotoxicity Assessment in the BioMAP Diversity Plus: BT Assay (AID 2284225).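 Further: PBMC viability measured by Alamar Blue dye reduction fluorescence.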 The conditions noted are these: primary human B cells with PBMC. The method, boiled down:
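75,000 cells/well; cpd 1 h → SEB + TSST-1 (20 ng/mL final each) → 90 h → Alamar Blue 6 h → fluor. 546/580 nm. DMSO = neg. control/baseline.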

Assay [2] can be described thus: BSK_BT_Bcell_Proliferation: Viability Assessment in the BioMAP Diversity Plus: BT Assay for B cell Proliferation (AID 2284227). The conditions noted are these: primary human B cells with PBMC. The method, boiled down: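 Using a human primary B cell–PBMC co-culture, the assay measures total protein by sulforhodamine B absorbance as a gauge of proliferation after 72 h. Analysis followed the positive fitting direction with DMSO as baseline.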

Read-out in assay [3]: Interleukin 6 (IL6), IL6 (gene 3569)
Kind of assay: BSK_BT_xIL6: BioMAP Diversity Plus: BT Assay for Interleukin 6 (IL6) Biomarker Activity (AID 2284228). The conditions noted are these: primary human B cells with PBMC. The method, boiled down:
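B cells and peripheral blood mononuclear cells (human primary co-culture) were dosed with chemical, and after 24 h IL-6 released into the medium was measured by Luminex xMAP. Responses were analysed as gain of signal over DMSO control.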

Read-out in assay [4]: Interleukin 17A (IL17A), IL17A (gene 3605)
The assay can be described thus: BSK_BT_xIL17A: BioMAP Diversity Plus: BT Assay for Interleukin 17A (IL17A) Biomarker Activity (AID 2284229). The conditions noted are these: primary human B cells with PBMC. The method, boiled down: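 Secreted IL-17A was the measured endpoint, read by Luminex xMAP multiplex in supernatants of a human B cell/PBMC co-culture harvested 24 h after chemical dosing. Signal increase relative to DMSO defined activity.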

Read-out in assay [5]: Tumor necrosis factor (Homo sapiens) (UniProt P01375)
The assay can be described thus: BSK_BT_xTNFa: BioMAP Diversity Plus: BT Assay for Tumor necrosis factor alpha (TNF-alpha) Biomarker Activity (AID 2284230). The conditions noted are these: primary human B cells with PBMC. The method, boiled down:
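Endpoint derived in the positive direction versus DMSO vehicle. Cells: B cells together with PBMC, exposed 24 h before TNF-alpha in the medium was read on the Luminex xMAP platform.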

A short description of assay [6]: CCTE_Mundy_HCI_Cortical_Synap_Neur_Matur_SynapseCount: CCTE's Synaptogenesis and Neurite Maturation Assay in rat cortical cells for Synapse Count, Mundy Lab (AID 2284218). The method, boiled down: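 Synapse count per neuron is measured in rat cortical neurons exposed to chemicals between DIV 7 and DIV 12, with glial growth arrested by AraC at DIV 5. Synaptophysin and MAP2 staining is imaged automatically; activity is fitted relative to DMSO.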

A short description of assay [7]: CCTE_Mundy_HCI_Cortical_Synap_Neur_Matur_NeuriteCount: CCTE's Synaptogenesis and Neurite Maturation Assay in rat cortical cells for Neurite Count, Mundy Lab (AID 2284222).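 Further: exposure from day 7 to day 12 in vitro with readout at day 12.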 The method, boiled down: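 In this multiplexed morphology readout, rat primary cortical neurons are fixed at DIV 12 following dosing at DIV 7 and stained for MAP2, synaptophysin and nuclei. High-content image analysis yields neurite count.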

A short description of assay [8]: CCTE_Mundy_HCI_Cortical_Synap_Neur_Matur_CellBodySpotCount: CCTE's Synaptogenesis and Neurite Maturation Assay in rat cortical cells for Cell Body Spot Count, Mundy Lab (AID 2284223). The method, boiled down:
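Rat cortical neurons; AraC @ DIV 5; dose + media change DIV 7; fix DIV 12; anti-MAP2/anti-synaptophysin IF, Hoechst; HCI count of soma synaptophysin puncta/neuron; DMSO = negative control.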

A short description of assay [9]: CCTE_Mundy_HCI_hNP1_Pro_ResponderAvgInten: CCTE's Proliferation Assay in human neuroprogenitor cells, Mundy Lab (AID 2284224; active means hit-call score of the fitted dose curve at least 0.9, where 1 is the maximum). The method, boiled down: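 Proliferation was scored as BrdU labelling intensity in human neural progenitors derived from WA09 embryonic cells, measured 26.25 hours after chemical dosing. Activity was fitted relative to DMSO.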
Assay [10] is described as follows: TAMU_PeakParms_SingleDonor1434_Chronotropy: Texas A&M University (TAMU) 1.5-hr Human Induced Pluripotent Stem Cell (iPSC)-derived Cardiomyocytes Calcium (Ca+2) Flux Assay for Cardiotoxicity: Chronotropy (changes in peak frequency) (AID 2284217). The conditions noted are these: actives raise or lower the signal. The method, boiled down: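 Using fluorescent Ca2+ flux, average beats per second are measured in human iPSC-derived cardiomyocytes treated 90 min (0.5% DMSO vehicle, 0.2–100 uM). Non-beating data points are removed; activity is modeled in both directions relative to DMSO controls.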

Tumor necrosis factor (Homo sapiens), sequence (P01375 whole entry, looked up): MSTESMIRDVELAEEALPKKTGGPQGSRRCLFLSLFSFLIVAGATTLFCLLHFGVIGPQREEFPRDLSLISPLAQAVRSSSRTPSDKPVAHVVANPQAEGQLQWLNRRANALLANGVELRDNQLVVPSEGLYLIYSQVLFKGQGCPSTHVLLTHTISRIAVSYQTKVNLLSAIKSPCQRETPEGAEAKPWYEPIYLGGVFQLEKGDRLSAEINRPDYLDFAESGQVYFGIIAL

`CC1CCC(C(C)CS)CC1S` (configuration not stated): the result in assay [1], in [2], in assay [3], in [4] and in [5] was inactive.
For `CN(C)C(=N)N=C(N)N`, the molecule was classed as inactive in assay [6], in [7] and in [8].
On to `CCCCCCCCCC=O`, for which the outcome in [1], in assay [2], in assay [3], in assay [4] and in assay [5] was inactive.
For orientation: AC50 means the concentration at which the activity in the assay is half-maximal. Regarding `O=C=NC1CCC(CC2CCC(N=C=O)CC2)CC1` (configuration not stated), the outcome in [1], in assay [3], in [4] and in assay [5] was inactive. Also, in [2], the concentration at half-maximal activity (AC50) was 31.2 µM (active).
In the case of `CC(=O)O[C@]1(C(C)=O)CC[C@H]2[C@@H]3C[C@H](C)C4=CC(=O)CC[C@]4(C)[C@H]3CC[C@@]21C`, the outcome in assay [1], in assay [2], in [3], in assay [4] and in assay [5] was inactive.
Consider `BrC1CCC(Br)C(Br)CCC(Br)C(Br)CCC1Br` (configuration not stated), for which the AC50 in assay [1] is 32.4 µM (active); in [2], 28.4 µM (active); in assay [4], 17.4 µM (active); in assay [5] it was 28.2 µM (active). The outcome in assay [3] was inactive.
Regarding `C=C[Si](OCC)(OCC)OCC`, the result in assay [1], in assay [2], in [3], in [4] and in assay [5] was inactive.
`O=C1OC2(c3cc(Br)c(O)c(Br)c3Oc3c2cc(Br)c(O)c3Br)c2c(Cl)c(Cl)c(Cl)c(Cl)c21`: the outcome in [1] and in assay [2] was inactive. Besides, the AC50 is 8.52 µM (active) in assay [3], 9.94 µM (active) in assay [4] and 13.2 µM (active) in assay [5].
On to `Cc1ccc2n[nH]nc2c1`, for which the outcome in assay [1], in assay [2], in assay [3], in assay [4] and in [5] was inactive.
For the molecule `N#Cc1ccc(CC(=NNC(=O)Nc2ccc(OC(F)(F)F)cc2)c2cccc(C(F)(F)F)c2)cc1`, the result in assay [6], in assay [7], in assay [8], in [9], in [1] and in assay [2] was inactive. Moreover, the outcome in [3], in assay [4] and in assay [5] was inactive.
For `CN(CCOc1ccc(CC2SC(=O)NC2=O)cc1)c1ccccn1` (configuration not stated), the outcome in assay [1], in assay [2], in [3], in assay [4] and in assay [5] was inactive.
Turning to `O=C1CCCCCCCCCCCCCCO1`, the half-maximal activity concentration (AC50) was 36.8 µM (active) in [1]; 34.9 µM (active) in [2]; 30.4 µM (active) in assay [3]; 25.2 µM (active) in [4]; 35.8 µM (active) in [5].
For `Nc1cc([N+](=O)[O-])ccc1Cl`, the result in assay [1], in assay [2], in [3], in assay [4] and in assay [5] was inactive.
With `C=C(C)C(=O)O[C@H]1C[C@@H]2CC[C@@]1(C)C2(C)C`, the result in assay [1], in assay [2], in assay [3], in assay [4] and in assay [5] was inactive.
For `CCc1c(C)cc(N)c(CC)c1N`, the outcome in assay [1], in assay [2], in assay [3], in assay [4] and in assay [5] was inactive.
Take `CCCCC(CC)COC(=O)/C=C\C(=O)OCC(CC)CCCC` (configuration not stated): the half-maximal activity concentration (AC50) in [1] was 36.1 µM (active); in assay [2], 20 µM (active); in assay [3] it was 11.2 µM (active). In addition, the result in assay [4] and in assay [5] was inactive.
Consider `CCCCC(CC)COCCC#N` (configuration not stated), for which the result in assay [1], in assay [2], in assay [3], in assay [4] and in assay [5] was inactive.
For the molecule `Cc1ccc(O)c(C(C)(C)C)c1`, the outcome in assay [1], in assay [2], in [3], in assay [4] and in assay [5] was inactive.
With `CNC[C@H](O)c1cccc(O)c1`, the result in assay [1], in assay [2], in [3], in assay [4] and in assay [5] was inactive.
Regarding `c1ccc2sc(SN(C3CCCCC3)C3CCCCC3)nc2c1`, the outcome in assay [1], in assay [2], in [3], in assay [4] and in assay [5] was inactive.
Consider `CC(=O)/C=C/C1=C(C)CCCC1(C)C`, for which the outcome in [1], in assay [2], in [3], in assay [4] and in assay [5] was inactive.
On to `O=C(O)c1cn(C2CC2)c2cc(N3CCNCC3)c(F)cc2c1=O`, for which the outcome in assay [1], in [2], in [3], in [4] and in assay [5] was inactive.
Regarding `Cc1ccc(Nc2ccc(O)c3c2C(=O)c2ccccc2C3=O)cc1`, the outcome in assay [1], in assay [2], in assay [3], in assay [4] and in assay [5] was inactive.
In the case of `O=P(c1ccccc1)(c1ccccc1)c1ccccc1`, the outcome in assay [1], in [2], in assay [3], in assay [4] and in assay [5] was inactive.
With `C#C[C@]1(O)CC[C@H]2[C@@H]3CCC4=Cc5oncc5C[C@]4(C)[C@H]3CC[C@@]21C`, the outcome in assay [1] and in [3] was inactive. The AC50 in assay [2] was 33.1 µM (active); in assay [4], 24.4 µM (active); in [5], 33.7 µM (active).
For `CC1COc2ccccc2N1C(=O)C(Cl)Cl` (configuration not stated), the half-maximal activity concentration (AC50) in assay [1] is 12.4 µM (active); in assay [2] it was 14.1 µM (active). In addition, the outcome in [3], in assay [4] and in assay [5] was inactive.
On to `CC(=O)Nc1ccccc1O`, for which the outcome in assay [1], in assay [2], in assay [3], in assay [4] and in [5] was inactive.
On to `CCCCCCCCCCCCCCCCCC(=O)OCC(CC)CCCC` (configuration not stated), for which the outcome in [1], in [2], in [3], in [4] and in [5] was inactive.
As to `c1ccc2c(c1)c1cccc3ccc4cccc2c4c31`, the AC50 in assay [10] was 9.92 µM (active); in assay [3], 2.63 µM (active). The outcome in assay [1], in assay [2], in assay [4] and in assay [5] was inactive.
With `O=C(O)c1cn(-c2ccc(F)cc2)c2cc(N3CCNCC3)c(F)cc2c1=O`, the outcome in [1], in assay [2], in [3], in [4] and in [5] was inactive.
For `CC(C)Oc1ccccc1O`, the result in assay [1], in assay [2], in assay [3], in assay [4] and in assay [5] was inactive.
Consider `CCn1c2ccccc2c2cc(N)ccc21`, for which the result in assay [1], in assay [4] and in assay [5] was inactive. Further, the AC50 in assay [2] was 13.1 µM (active); in assay [3] it was 11.6 µM (active).
Take `O=[N+]([O-])c1cc(C(F)(F)F)ccc1Cl`: the result in assay [1], in assay [2], in [3], in [4] and in assay [5] was inactive.
In the case of `CC(C)c1ccc(C(C)C)cc1`, the result in assay [1], in assay [2], in [3], in assay [4] and in assay [5] was inactive.
`CCCCCCCCC=O`: the result in assay [1], in [2], in assay [3], in [4] and in [5] was inactive.
For the molecule `CCCCC/C=C/C=C/C=O`, the AC50 in assay [1] is 20 µM (active); in [2] it was 20.1 µM (active); in assay [3], 27.4 µM (active); in assay [4] it was 20 µM (active); in assay [5] it was 35.7 µM (active).
As to `COC(=O)c1ccc(C)cc1`, the outcome in assay [1], in assay [2], in [3], in [4] and in [5] was inactive.
Take `O=C(O)C[C@H](O)C[C@H](O)/C=C/c1c(C2CC2)nc2ccccc2c1-c1ccc(F)cc1`: the outcome in assay [1] and in assay [3] was inactive. Also, the values for the AC50 in [4] and in assay [5] were 2.42 µM (active) and 3 µM (active), respectively.
`CC(C)(COC(=O)c1ccccc1)COC(=O)c1ccccc1`: the outcome in assay [1], in assay [2], in [3], in [4] and in assay [5] was inactive.
